The values below come from PubChem BioAssay AID540359 (Broad Institute, 2011).

Measured potencies and affinities stand elsewhere. Unmarked numbers belong to inactive results. No rule for the calls is given here.

The experiment deals with UDP-galactopyranose mutase (Mycobacterium tuberculosis (strain ATCC 25618 / H37Rv)) (UniProt P9WIQ1). Kind of experiment: Mycobacterium tuberculosis UGM enzyme inhibition, dose response confirmation, purified biochemical assay (AID 540359). The note with it: plate reader activity; series mostly up to 50 µM; activity change, negative = inhibition: at the top concentration.
Chain of UDP-galactopyranose mutase (Mycobacterium tuberculosis (strain ATCC 25618 / H37Rv)) (P9WIQ1 whole entry, looked up): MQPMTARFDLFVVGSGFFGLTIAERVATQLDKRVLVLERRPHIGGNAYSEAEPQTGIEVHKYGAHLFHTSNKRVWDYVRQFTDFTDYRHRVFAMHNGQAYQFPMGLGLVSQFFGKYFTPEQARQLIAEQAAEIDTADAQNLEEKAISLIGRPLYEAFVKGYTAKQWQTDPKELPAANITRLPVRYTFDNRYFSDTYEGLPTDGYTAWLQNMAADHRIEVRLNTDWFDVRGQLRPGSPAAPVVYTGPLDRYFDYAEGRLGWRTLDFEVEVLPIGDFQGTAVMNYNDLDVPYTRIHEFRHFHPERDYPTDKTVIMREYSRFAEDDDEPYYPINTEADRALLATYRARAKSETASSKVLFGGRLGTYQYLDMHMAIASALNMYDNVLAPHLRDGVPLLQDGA
For `COc1ccccc1NC(=O)c1sc2nc(Cc3ccccc3)cc(C(F)(F)F)c2c1N`, the “activity change, negative = inhibition” value was -21.8%.

On to `CCN(CC)S(=O)(=O)c1ccc2c(c1)c(=O)c(C(=O)NCc1ccco1)cn2C`, for which the “activity change, negative = inhibition” value is 2.92%. The value for `Cc1ccc(-c2nc3sc(C#N)c(N)n3c(=O)c2C#N)cc1` was 12.5%. The value for `CN(CC(=O)NC1CC1)S(=O)(=O)c1ccc(Br)cc1` was -4.54%; that for `CCN(CC)CCCNC(=O)c1cc(Sc2nnc(C)s2)nc2ccccc12` was -0.597%. As to `CCOc1ccc(C(C(=O)NC2CCCC2)N(C(=O)CNC(=O)c2ccco2)c2cccnc2)cc1` (stereo unspecified), the “activity change, negative = inhibition” value was -2.17%. As for `CCCC(=O)Nc1ccc(Cc2ccc(NC(=O)CCC)c(C(=O)O)c2)cc1C(=O)O`, the “activity change, negative = inhibition” value is -4.98%.

Consider `O=S(=O)(c1ccccc1)N(CC1CO1)c1cc(Cl)ccc1Cl` (stereo unspecified), for which the “activity change, negative = inhibition” value was -0.131%. The value for `COc1ccc(N2C(=O)c3cccc4c(N(C)CCO)ccc(c34)C2=O)cc1` was 7.74%; that for `CCN(C(=O)COC(=O)c1ccc(O)cc1O)c1c(N)n(Cc2ccccc2)c(=O)[nH]c1=O` was -2.73%.

With `O=C(Nc1ccccc1F)C(=Cc1sc(N2CCOCC2)nc1-c1ccccc1)C(=O)Nc1ccccc1F`, the “activity change, negative = inhibition” value is -2.18%. The result for `Cc1c(N=C2N=C(NC(=O)c3ccc(F)cc3)c3ccccc32)c(=O)n(-c2ccccc2)n1C` reads -29%; that for `CCC1=NN2C(=N)/C(=C\c3cccn3-c3ccc(OC)cc3)C(=O)N=C2S1`, -3.99%; that for `O=C(COC(=O)COc1cccc(Br)c1)NCc1ccc2c(c1)OCO2`, -0.801%. The value for `CCN(CC)C(=O)C1c2ccccc2Oc2ccccc21` was 0.397%; that for `O=C(Cc1cccs1)Nc1cc(SCCO)cc([N+](=O)[O-])c1` was -2.71%.
